MEKK2wt PB1 HTS: raises or lowers MEK5 binding to wildtype human MEKK2 PB1 domain; Q9Y2U5; bead flow cytometry, Alexa488-MEK5 binding to MEKK2 WT; actives lie on both sides; binding response (% of control), % at 10 µM; 290,000 tested, 1.1% active; AID 1531; in the data active means binding response below about 67% or above about 130%
MEKK2mut PB1 HTS: signal of MEK5 binding to mutant human MEKK2 PB1 domain. 290,000 tested, 0.35% active. percent response, % at 10 µM. bead flow cytometry, Alexa488-MEK5 binding to MEKK2 mutant; in the data active means percent response above about 24%, passing the limit was not always enough
UBC13 inh: human UBC13 polyubiquitination inhibition | P61088 | UBC13 polyubiquitin chain formation, TR-FRET | inhibition, % at 20 µM | 330,000 tested, 0.47% active | AID 485273; in the data active means inhibition above about 45%, passing the limit was not always enough
Target sequence (P61088 whole entry, looked up): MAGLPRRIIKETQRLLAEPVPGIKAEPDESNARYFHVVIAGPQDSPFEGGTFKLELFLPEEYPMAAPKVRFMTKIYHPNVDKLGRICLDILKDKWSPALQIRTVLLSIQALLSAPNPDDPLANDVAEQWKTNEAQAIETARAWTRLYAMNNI
MEKK3 PB1 HTS: raises or lowers MEK5 binding to the human MEKK3 PB1 domain. bead-based flow cytometry, Alexa488-MEK5 binding to MEKK3; actives lie on both sides; 0 = blocked by unlabeled MEK5, 100 = vehicle. binding response (% of control), % at 10 µM. 290,000 tested, 1.4% active. Q99759;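 active means binding response more than 3 SD above or below the average of its plate-row segment, actives on both sides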;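 further: Alexa488 bead fluorescence after subtracting the streptavidin-only scavenger bead signal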
Of the large screens only hits and unclear results are named; the others gave an inactive call; ! = a repeat was not active; [ ] = dose if it differs, or a comment. Shown are actives, neighbours in structure and some others; about 2.3% of the full set was active somewhere.

CC(=O)Nc1ccc(NC(=O)CSc2ncc(C(=O)Nc3ccccc3)c(=O)n2C)cc1	UBC13 inh 69 (no result: MEKK2wt PB1 HTS, MEKK2mut PB1 HTS, MEKK3 PB1 HTS)
CC(C)CCN1CCC(N)=NC1=O	MEKK2wt PB1 HTS 422, MEKK2mut PB1 HTS 534 (no result: UBC13 inh)
CCOc1ccc(NCC(=O)c2ccc(C)cc2)cc1	none
COc1cccc2c1C(=O)c1c(O)c3c(c(O)c1C2=O)C[C@@](O)(C(=O)CO)C[C@@H]3O[C@H]1C[C@H](N)[C@H](O)[C@H](C)O1	MEKK2wt PB1 HTS 50![inhibitor], MEKK3 PB1 HTS 47![inhibitor]
CSC(C(=O)c1cc2ccccc2o1)c1ccccc1 (configuration not stated)	none (no result: MEKK2wt PB1 HTS, MEKK2mut PB1 HTS, MEKK3 PB1 HTS)
CN(C)CCSc1nc(N)c2c3c(sc2n1)CN(C)CC3	UBC13 inh 75
CCC1CCCCN1CCCNC(=O)C1CCN(c2nnc(-n3cccc3)s2)CC1 (configuration not stated)	MEKK2wt PB1 HTS 141
Cc1nc2ccccc2c2oc(C(=O)NCCCN3CCCC(C)C3)cc12 (configuration not stated)	none
CCN1/C(=C\C=C2\C(=O)N(c3ccccc3)C(=S)N2C)Sc2ccccc21	MEKK2wt PB1 HTS 44[inhibitor], MEKK3 PB1 HTS 75[inhibitor] (no result: UBC13 inh)
CN(CCCNC(=O)c1cc2c(Cl)nc3ccccc3c2s1)Cc1ccccc1	MEKK2wt PB1 HTS 193
CC(NC(=O)CN(c1ccc(Cl)cc1)S(C)(=O)=O)c1ccccc1 (configuration not stated)	none
COC(=O)c1cc(CNC(=O)c2ccc(S(=O)(=O)N(C)c3ccccc3)cc2)ccc1OC	none (no result: MEKK2wt PB1 HTS, MEKK2mut PB1 HTS, MEKK3 PB1 HTS)
CN(CC1CCCN(CCc2cccc(C(F)(F)F)c2)C1)C(=O)c1cc2ccccc2o1 (configuration not stated)	MEKK2mut PB1 HTS 24
CCN(CC)CCNC(=O)c1[nH]c2ccc(OCc3ccccc3)cc2c1C	MEKK2wt PB1 HTS 184
Cc1cc(=O)[nH]c(SCC(=O)N2CCCC(C)C2)n1 (configuration not stated)	none
COc1nc(-c2cccs2)cc(-c2ccc(C)cc2)c1C#N	none
CCC(C)(C)NC(=O)C1CCN(S(=O)(=O)c2cccs2)CC1	MEKK2wt PB1 HTS 296, MEKK2mut PB1 HTS 81
N#Cc1c(-c2ccccc2)nc(-c2ccccc2)nc1N1CCOCC1	none
COc1cc2ccccc2cc1C(=O)N(CCN(C)C)c1nc2ccc(C)cc2s1	MEKK2wt PB1 HTS 135
Cc1ccc(N(CC(=O)Nc2ccccc2C(=O)NCc2ccco2)S(=O)(=O)c2ccccc2)cc1C	MEKK2mut PB1 HTS 29
CC(C)(C)C(=O)/C=c1\s/c(=C\c2ccc(-c3ccc([N+](=O)[O-])cc3)o2)c(=O)n1CC(=O)NC(N)=O	MEKK2wt PB1 HTS 241, MEKK2mut PB1 HTS 396
CCCN1CCN(C(=O)C2CCN(S(=O)(=O)c3ccc4c(c3)NC(=O)C(C)S4)CC2)CC1 (configuration not stated)	MEKK2wt PB1 HTS 51, MEKK2mut PB1 HTS 25
O=[N+]([O-])c1ccc(N/N=C/c2c[nH]c3ccccc23)cc1	none
Cc1cccc(N2CCN(C(=O)c3ccc4c(c3)NC(=O)C(CSCc3cccc(F)c3)N4)CC2)c1C (configuration not stated)	none
CCOc1ccc(NCc2cccn2-c2nnc(N3CCC(C(=O)NCCCN4CCCCC4C)CC3)s2)cc1 (configuration not stated)	MEKK2wt PB1 HTS 147, MEKK2mut PB1 HTS 33
C=CCn1c(SCC(=O)Nc2cc3oc4ccccc4c3cc2OC)nnc1-c1cnccn1	MEKK2wt PB1 HTS 140
CCN(c1ccccc1)C1(O)C(=O)c2ccccc2C1=O	none
CCC(OC(=O)c1nsc(Cl)c1Cl)C(=O)NC(C)(C)C (configuration not stated)	MEKK2wt PB1 HTS 12
Cc1cc(Br)cc2cn[nH]c12	MEKK2wt PB1 HTS 40
CC1CCCN(CCCNC(=O)c2cc3c(Cl)nc4ccccc4c3s2)C1 (configuration not stated)	MEKK2wt PB1 HTS 189, MEKK2mut PB1 HTS 54
O=C(c1ccco1)N1N=C(c2ccco2)CC1c1ccc(Cl)cc1Cl (configuration not stated)	none (no result: MEKK2wt PB1 HTS, MEKK2mut PB1 HTS, MEKK3 PB1 HTS)
O=C1Cc2cc(S(=O)(=O)NCc3ccc(F)cc3)ccc2N1	none (no result: MEKK2wt PB1 HTS, MEKK2mut PB1 HTS, MEKK3 PB1 HTS)
COc1ccc(C2CN=NC23CCCc2ccccc2C3=O)cc1 (configuration not stated)	none
COc1ccc(-n2ncc3c(N4CCN(Cc5ccccc5)CC4)ncnc32)cc1	none
COc1ccc2[nH]c(=O)c(CN(Cc3cccs3)C(=S)Nc3ccccc3)cc2c1	MEKK2wt PB1 HTS -1.0
OC(CNCCc1ccc(C(F)(F)F)cc1)COc1cccc2ccccc12 (configuration not stated)	MEKK2wt PB1 HTS 156
Cc1ccc(NC(=O)c2cnc(SCC(=O)NCC3CCCO3)n(C)c2=O)cc1C (configuration not stated)	UBC13 inh 72 (no result: MEKK2wt PB1 HTS, MEKK2mut PB1 HTS, MEKK3 PB1 HTS)
CC(C(=O)Nc1ccc(F)cc1Cl)N1CCN(S(=O)(=O)c2cccs2)CC1 (configuration not stated)	none (no result: MEKK2wt PB1 HTS, MEKK2mut PB1 HTS, MEKK3 PB1 HTS)
Cc1c([N+](=O)[O-])cc(C(=O)Nc2ccc(NC(=O)c3ccco3)cc2)cc1[N+](=O)[O-]	none
CCOc1ccc(NCc2cccn2-c2nnc(N3CCC(C(=O)NCCCN4C(C)CCCC4C)CC3)s2)cc1 (configuration not stated)	MEKK2wt PB1 HTS 152, MEKK2mut PB1 HTS 25
CCOC(=O)c1cc(-c2cccnc2)nn1-c1ccccn1	none
O=[N+]([O-])c1ccc(N/N=C/c2ccc[nH]2)cc1	MEKK2wt PB1 HTS -1.0 (no result: UBC13 inh)
Cc1cc(-c2csc(N)n2)c(C)n1CCC(C)C	MEKK2wt PB1 HTS 59
Cc1nn(CC(=O)Nc2ccc(Br)cc2F)c(=O)c2cccn12	none
O=C1OCC2OC(O)C(O)C(O)C2OC(=O)c2cc(O)c(O)c(O)c2-c2c(O)c(O)c3oc(=O)c4c(c(O)c(O)c5oc(=O)c2c3c54)-c2c1cc(O)c(O)c2O (configuration not stated)	MEKK2wt PB1 HTS 66[inhibitor], MEKK3 PB1 HTS 73[inhibitor] (no result: UBC13 inh)
N#Cc1c(Cl)nsc1NC(=O)c1ccccc1	none
COc1ccc(-c2cc(C)no2)cc1S(=O)(=O)NCC1CCN(Cc2cc(C)ccc2C)CC1	MEKK2wt PB1 HTS 143
Cc1cc(C)nc(Nc2cccc(Cl)c2)n1	none
COc1cc2ccccc2cc1C(=O)N(CCN(C)C)c1nc2c(OC)ccc(OC)c2s1	MEKK2wt PB1 HTS 147, MEKK2mut PB1 HTS 24
O=Cc1c(C(=O)O)n(CC(=O)O)c2ccccc12	MEKK3 PB1 HTS 134
CCOc1ccc(N(C(C)C(=O)N2CCCCCC2)S(C)(=O)=O)cc1 (configuration not stated)	none
CCOC(=O)/C(=C/c1ccc(OC(=O)c2ccccc2)cc1)C(C)=O	MEKK2wt PB1 HTS 4.0
CC(C)CN1C(=O)/C(=C/c2c(N3CCc4ccccc4C3)nc3ccccn3c2=O)SC1=S	MEKK2mut PB1 HTS 77, MEKK3 PB1 HTS 22[inhibitor] (no result: MEKK2wt PB1 HTS, UBC13 inh)
COc1ccc(N=C2O/C(=C/c3sc(=S)n(CC4CCCO4)c3O)N=C2C#N)cc1 (configuration not stated)	MEKK2wt PB1 HTS 33
